Records with an inconclusive call do not appear. Where a call stands in place of a potency, no number is given. Active and inactive are the calls of the source. The call rests on the fitted dose curve; in most records, active means well fitted curve in the direction sought with a large enough effect; inconclusive means small, poorly fitted or top-dose-only effect, or another doubt; inactive means no such curve, though single readings can be large; an effect the other way counts as inactive or inconclusive.
Legend:
CP185 = test: qHTS profiling for inhibitors of Plasmodium falciparum proliferation (AID 504749); further: nearly all actives have a fitted effect of over 60% in size; further: potency means the concentration at half of the fitted maximal effect; details: P. falciparum in erythrocytes, SYBR Green DNA, 72 h; series mostly up to 28.7 µM
Method in brief: (§1)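 P. falciparum-infected erythrocytes (0.3% parasitemia, 2.5% hematocrit final) were exposed to compounds for 72 h at 37 C in 5% CO2, then lysed with SYBR Green buffer overnight at room temperature; parasite DNA fluorescence was normalized to artemisinin and DMSO controls.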

CP194 = test: as above; details: P. falciparum in erythrocytes, SYBR Green DNA, 72 h; series mostly up to 28.7 µM
Method in brief: as §1

CP203 = test: as above; details: P. falciparum in erythrocytes, SYBR Green DNA, 72 h; series mostly up to 28.7 µM
Method in brief: as §1

CP211 = test: as above; details: P. falciparum in erythrocytes, SYBR Green DNA, 72 h; series mostly up to 28.7 µM
Method in brief: as §1

CP215 = test: as above; details: P. falciparum in erythrocytes, SYBR Green DNA, 72 h; series mostly up to 28.7 µM
Method in brief: as §1

CP238 = test: as above; details: P. falciparum in erythrocytes, SYBR Green DNA, 72 h; series mostly up to 28.7 µM
Method in brief: as §1

CP256 = test: as above; details: P. falciparum in erythrocytes, SYBR Green DNA, 72 h; series mostly up to 28.7 µM
Method in brief: as §1

CP266 = test: as above; details: P. falciparum in erythrocytes, SYBR Green DNA, 72 h; series mostly up to 28.7 µM
Method in brief: as §1

CP268 = test: as above; details: P. falciparum in erythrocytes, SYBR Green DNA, 72 h; series mostly up to 28.7 µM
Method in brief: as §1

CP286 = test: as above; details: P. falciparum in erythrocytes, SYBR Green DNA, 72 h; series mostly up to 28.7 µM
Method in brief: as §1

CP291 = test: as above; details: P. falciparum in erythrocytes, SYBR Green DNA, 72 h; series mostly up to 28.7 µM
Method in brief: as §1

CP297 = test: as above; details: P. falciparum in erythrocytes, SYBR Green DNA, 72 h; series mostly up to 28.7 µM
Method in brief: as §1

DIV14 = test: as above; details: P. falciparum in erythrocytes, SYBR Green DNA, 72 h; series mostly up to 28.7 µM
Method in brief: as §1

DIV17 = test: as above; details: P. falciparum in erythrocytes, SYBR Green DNA, 72 h; series mostly up to 28.7 µM
Method in brief: as §1

ECU = test: as above; details: P. falciparum in erythrocytes, SYBR Green DNA, 72 h; series mostly up to 28.7 µM
Method in brief: as §1

HB3 = test: as above; details: P. falciparum in erythrocytes, SYBR Green DNA, 72 h; series mostly up to 28.7 µM
Method in brief: as §1

JCK = test: as above; details: P. falciparum in erythrocytes, SYBR Green DNA, 72 h; series mostly up to 28.7 µM
Method in brief: as §1

N140 = test: as above; details: P. falciparum in erythrocytes, SYBR Green DNA, 72 h; series mostly up to 28.7 µM
Method in brief: as §1

W2 = test: as above; details: P. falciparum in erythrocytes, SYBR Green DNA, 72 h; series mostly up to 28.7 µM
Method in brief: as §1

[1] = S16 Schwann cell viability assay (CellTiter-Glo assay) (AID 624031);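 further: native untransfected S16 rat Schwann cells; cellular ATP luminescence as a viability measure; nearly all actives have a fitted effect of over 70% in size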
Method in brief: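 Following overnight culture in 10% FBS DMEM, parental S16 rat Schwann cells are dosed for 24 h at 37 °C. Viability is read as CellTiter-Glo luminescence and expressed as % activity relative to DMSO (0%) and no-cell wells.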

Structure (SMILES)	Potency (CP185)	Potency (CP194)	Potency (CP203)	Potency (CP211)	Potency (CP215)	Potency (CP238)	Potency (CP256)	Potency (CP266)	Potency (CP268)	Potency (CP286)	Potency (CP291)	Potency (CP297)	Potency (DIV14)	Potency (DIV17)	Potency (ECU)	Potency (HB3)	Potency (JCK)	Potency (N140)	Potency (W2)	Potency [1]
Cn1cc(C(=O)[C@@H]2CCc3[nH]cnc3C2)c2ccccc21	inactive	inactive	inactive	inactive	inactive	inactive	inactive	inactive	inactive	inactive	inactive	inactive	inactive	inactive	inactive	inactive	inactive	inactive	inactive	–
Cc1cnc(NC(=O)C2C(=O)c3ccccc3S(=O)(=O)N2C)s1 (stereo unspecified)	inactive	inactive	inactive	inactive	inactive	inactive	inactive	–	inactive	inactive	inactive	inactive	inactive	inactive	inactive	inactive	inactive	inactive	inactive	inactive
CC(C)(C)NC[C@H](O)CSc1nc(-c2ccc(C(N)=O)s2)cs1	inactive	inactive	inactive	inactive	inactive	inactive	inactive	inactive	inactive	inactive	inactive	inactive	–	–	inactive	inactive	inactive	inactive	inactive	inactive
CCCSS/C(CCO)=C(/C)N(C=O)Cc1cnc(C)nc1N	inactive	inactive	inactive	inactive	inactive	inactive	inactive	inactive	inactive	inactive	inactive	inactive	inactive	inactive	inactive	inactive	inactive	inactive	inactive	–
C=C1/C(=C\C=C2/CCC[C@]3(C)[C@@H]([C@H](C)/C=C/[C@@H](O)C4CC4)CC[C@@H]23)C[C@@H](O)C[C@@H]1O	inactive	inactive	inactive	inactive	inactive	inactive	inactive	inactive	inactive	inactive	–	inactive	inactive	inactive	inactive	inactive	inactive	inactive	–	inactive
C[C@]12CCC(=O)C=C1[C@@H]1C[C@H]1[C@H]1[C@@H]3[C@@H]4C[C@H]4[C@@]4(CCC(=O)O4)[C@@]3(C)CC[C@@H]12	inactive	–	inactive	inactive	–	inactive	inactive	inactive	inactive	inactive	inactive	inactive	–	inactive	inactive	inactive	inactive	inactive	–	inactive
C#C[C@]1(O)CC[C@H]2[C@H]3[C@H](CC[C@@]21C)C1=C(CC(=O)CC1)C[C@@H]3C	inactive	inactive	inactive	inactive	inactive	inactive	inactive	inactive	inactive	inactive	inactive	inactive	inactive	–	inactive	inactive	inactive	inactive	–	–
CC1=C[C@@H](O)CC(C)(C)[C@@H]1/C=C/C(C)=C/C=C/C(C)=C/C=C/C=C(C)/C=C/C=C(C)/C=C/C1=C(C)C[C@H](O)CC1(C)C	inactive	inactive	inactive	inactive	–	inactive	inactive	inactive	inactive	inactive	inactive	–	12 µM (active)	–	–	11.2 µM (active)	–	11.2 µM (active)	6.75 µM (active)	inactive
C/C(=C(/CCOC(=O)C(C)C)SS/C(CCOC(=O)C(C)C)=C(\C)N(C=O)Cc1cnc(C)nc1N)N(C=O)Cc1cnc(C)nc1N	inactive	inactive	inactive	inactive	inactive	inactive	inactive	inactive	inactive	inactive	inactive	inactive	inactive	inactive	inactive	inactive	inactive	inactive	inactive	–
CC1=C(C/C=C(\C)CCCC(C)CCCC(C)CCCC(C)C)C(=O)c2ccccc2C1=O (stereo unspecified)	inactive	inactive	inactive	inactive	inactive	inactive	inactive	inactive	inactive	–	–	inactive	–	inactive	inactive	11.2 µM (active)	inactive	–	4.78 µM (active)	inactive
C[C@H](CN1c2ccccc2Sc2cccnc21)N(C)C	11.2 µM (active)	–	13.5 µM (active)	–	9.53 µM (active)	10 µM (active)	–	–	–	4.47 µM (active)	–	15.1 µM (active)	4.78 µM (active)	4.78 µM (active)	inactive	inactive	–	11.2 µM (active)	1.69 µM (active)	–
CC1=C(c2ccc(NN=C(C#N)C#N)cc2)NNC(=O)C1	inactive	inactive	inactive	inactive	inactive	inactive	inactive	inactive	inactive	inactive	inactive	inactive	inactive	–	inactive	inactive	inactive	inactive	inactive	inactive
OCC(O)C(O)C(O)C(O)CO (stereo unspecified)	inactive	inactive	inactive	inactive	inactive	inactive	inactive	inactive	inactive	inactive	inactive	inactive	inactive	inactive	inactive	inactive	inactive	inactive	inactive	inactive
CCC(C)C(N)C(=O)O (stereo unspecified)	inactive	inactive	inactive	inactive	inactive	inactive	inactive	inactive	inactive	inactive	inactive	inactive	inactive	inactive	inactive	inactive	inactive	inactive	–	inactive

Source: PubChem BioAssay (NCATS)
